High-throughput results: PubChem, National Center for Advancing Translational Sciences (NCATS)
An excerpt weighted towards active compounds, which were near 13% of everything screened.
CHX counter = affects cycloheximide protein synthesis inhibition readout, counter-screen. max response, %. AID 2314. 12% of 300,000 active. cell reporter, cycloheximide protein synthesis inhibition counterscreen; in the data active = max response mostly above about 13%, no sharp cut-off; inactive = mostly below about 14%; note: read at 38.3 µM for the half of the compounds with a filed dose; 0% is about no effect
Lassa entry inh = Lassa virus entry inhibition. 1.2% of 300,000 active. Potency, µM (series often up to 37.9 µM), inactives show top-dose activity change, negative = inhibition, most hits filed as inhibitors. Lassa virus pseudotype entry inhibition, cell reporter; calls by dose curve; tested in HEK293 cells; note: potency is the fitted concentration of half-maximal effect; % is set by controls: 0 for no effect and ±100 for the full control effect; nearly all actives have a fitted effect of over 50% in size
FMDV antiviral = foot and mouth disease virus antiviral activity. FMDV antiviral cell-based qHTS. Potency, µM (series often up to 57.9 µM), for the others: top-dose activity change, negative = inhibition, hits mostly inhibitors. 1.2% of 410,000 active. AID 1159524; calls by dose curve; tested in HEK293T cells; note: read-out not given here; potency is the fitted concentration of half-maximal effect; % is set by controls: 0 for no effect and ±100 for the full control effect; nearly all actives have a fitted effect of over 45% in size
Shiga toxin inh = Shiga toxin inhibition; Vero cells, Shiga toxin protein synthesis inhibition reporter; 9.2% of 290,000 active; inhibition, % at 38.7 µM; in the data active = inhibition mostly above about 28%, no sharp cut-off; inactive = mostly below about 43%; note: 0% is about no effect
HCV inhibitor = HCV inhibition; Huh7.5.1 HCVcc-Cre infection, luciferase reporter, 44 h; Potency, µM (top dose mostly 41.8 µM), inactives show at the highest dose activity change, negative = inhibition, usual class: inhibitors; 3.4% of 340,000 active; AID 651820; active = well fitted inhibition curve with a large enough effect; inconclusive = small, poorly fitted or top-dose-only effect, or another doubt; inactive = no such curve, though single readings can be large or run the other way; note: potency is the fitted concentration of half-maximal effect; % is set by controls: 0 for no effect and ±100 for the full control effect
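Antiviral activity was scored by luciferase reporter output from cells infected with HCVcc-Cre (~0.5 moi) in presence of compound, 44 h infection period, cells seeded 1,000/well 4 h prior.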
Marburg entry inh = Marburg virus entry inhibition; AID 540276; Marburg virus pseudotyped entry inhibition, cell reporter; 1.8% of 300,000 active; Potency, µM (titrated, usually from 37.8 µM), without a hit: top-dose activity change, negative = inhibition, usual class: inhibitors; calls by dose curve; tested in HEK293 cells; note: potency is the fitted concentration of half-maximal effect; % is set by controls: 0 for no effect and ±100 for the full control effect
* hit, by the source's call; u = inconclusive; x = no result given; [ ] = dose if it differs, or a comment.

SMILES | CHX counter | Lassa entry inh | FMDV antiviral | Shiga toxin inh | HCV inhibitor | Marburg entry inh
Cc1ccc(NC(=O)c2nsc(Cl)c2Cl)cc1 | 56* | x | 69% | 70* | 4% | x
Cc1ccc(S(=O)(=O)/C(C#N)=C/c2c[nH]c3ccccc23)cc1 | -3 | 0% | -7% | -13 | 27% | -20%
CCc1ccc(-c2cn(C3CCCCC3)c(=S)[nH]2)cc1 | 18* | 3% | 0% | 65 | u | 1%[46.1 µM]
Nc1cc(-c2nc3ncccc3o2)ccc1Cl | 59* | 25% | 7% | 60* | 38% | -4%
COc1ccc(C(=O)c2c[nH]c3ccccc23)cc1 | 61* | u | -10% | 65* | u | u
CCC(=O)Oc1ccc(-c2cnc3ccccc3n2)cc1 | 32* | u | x | 60 | 8% | u
COc1cc(Cl)ccc1OCc1cc(C(=O)N2CCC(N(C)C)C2)no1 (stereo not given) | 11 | x | -9% | 2 | -12% | x
COc1ccc(NC(=O)CSc2nc(-c3ccc(F)cc3)[nH]c2-c2ccc(C)cc2)cc1OC | x | -3%[46.1 µM] | u | x | x | u
CCOC(=O)C1(Cc2cccc(F)c2)CCN(C(=O)c2cnc(C)cn2)CC1 | 7 | 23%[46.1 µM] | -18% | -11 | 0% | -2%[46.1 µM]
CCN(CC)c1ccc2cc(C(C)=O)c(=O)oc2c1 | 23 | u | 50% | 80* | -22% | 11%
c1cn2cc(CSC3CCCCC3)nc2s1 | 42* | 4% | 28% | 95* | u | u
O=C(Cc1ccccc1)c1ccc2c(c1)OCCO2 | 43* | -3%[46.1 µM] | 44% | 87* | u | u
Cc1ccc2c(C)c(C(=O)Nc3ccc(S(=O)(=O)Nc4onc(C)c4C)cc3)oc2c1 | 55* | -11%[46.1 µM] | -11% | 89* | 0.5µM* | 5%[46.1 µM]
COc1ccc(-c2c(O)c3cc(O)cc(O)c3oc2=O)cc1 | 44* | x | x | 71* | x | x
CCOc1ccc(S(=O)(=O)NCCC(=O)NCc2ccncc2)cc1 | x | 27% | 1% | x | 31% | 13%
O=C(c1ccc(Cn2c(=S)[nH]c3ccc(N4CCOCC4)cc3c2=O)cc1)N1CCN(c2ccc(F)cc2)CC1 | 37* | -14% | 42% | 88* | u | u
CCOc1cc(C(=S)N2CCOCC2)ccc1OC(=O)c1cccc(C)c1 | 1 | x | u | -5 | 11µM* | x
CC1(C)Cc2c(sc3nc(N/N=C/c4ccccc4)[nH]c(=O)c23)CO1 | 4 | -1% | u | 23 | 0% | u
Cc1cccc(C(=O)NCCC(=O)Nc2ccc(C#N)cc2)c1 | -6 | -13%[46.1 µM] | -7% | -5 | 7% | -3%[46.1 µM]
COc1ccc(C(F)(F)F)cc1N/C=C\c1nnnn1-c1ccccc1 | -1 | 4% | -18% | -2 | u | -4%
NC(=O)C1CCN(c2ncnc3c2cnn3-c2ccccc2)CC1 | x | 16%[46.1 µM] | 65% | x | x | x
O=C(Nc1ccc(N2CCCCC2)cc1)c1ccc(F)cc1F | 42* | 10µM* | -11% | 45* | -7% | u
O=C(O)/C=C\C(=O)Nc1ccccc1C(=O)NC1CCCCC1 | 42* | 15% | 18% | 65* | -1% | u
CN(C)CC(C)(C)CNS(=O)(=O)c1ccc(Cl)s1 | -2 | -11%[46.1 µM] | -12% | -1 | 8% | 1%[46.1 µM]
CCOc1ccccc1NC(=O)C(=O)N/N=C/c1cc(Br)ccc1O | -6 | 1.6µM* | -21% | 8 | 6.3µM* | 2.5µM*
SMILES | CHX counter | Lassa entry inh | FMDV antiviral | Shiga toxin inh | HCV inhibitor | Marburg entry inh
O=C(NNC1=Nc2ccccc2SC1)c1ccccc1F | 39* | u | -3% | 72* | 14µM* | u
Cc1ccc(CN2C3CCCC2CC(NC(=O)c2ccc(F)cc2)C3)cc1 (stereo not given) | 2 | -13% | -6% | -11 | -9% | 7.1µM*
O=C(COc1ccccc1)Nc1ccc(Cl)cc1Cl | 53* | x | x | 93* | x | x
CCS(=O)(=O)c1ncc(Cl)c(C(=O)Nc2c(C(=O)Nc3cccc(C)c3)oc3ccccc23)n1 | x | u | -17% | x | x | 39%[46.1 µM]
CCC(=O)NC(c1ccco1)c1cc(Br)c2cccnc2c1O (stereo not given) | x | x | -25% | x | x | x
CCNc1ccc2noc3c2c1C(=O)c1ccccc1-3 | 17 | -11% | -21% | 21 | u | -4%
CCOC(=O)c1c(C)sc2c1N(C(=O)CN(CC)CC)c1ccccc1S2 | -5 | -12% | -26% | 12 | -8% | -24%
CCC(=O)Nc1cc(C(=O)OCC(=O)c2ccccc2Cl)ccc1C | 45* | 8% | -22% | 106* | 9% | 21%
CCOC(NC(=O)c1ccccc1)C(NC(=O)c1ccccc1)OCC (stereo not given) | 6 | 8% | 4% | -1 | 12% | 20%
COc1cccc2[nH]c(=O)c(-c3ccccc3)cc12 | 61* | x | 53% | 120* | -3% | x
Nc1nc(CSc2nc3ccccc3[nH]2)nc(N2CCOCC2)n1 | -4 | 2% | -15% | -8 | 20% | 1%
Brc1ccc2ncc3ccccc3c2c1 | x | u | -1% | x | u | -18%
CC(=O)Nc1ccc(NC(=O)[C@@H]2CCCC[C@@H]2C(=O)O)cc1 | -1 | 8% | -9% | -10 | -13% | -1%
CC(=O)NC(Cc1ccccc1)C(=O)O (stereo not given) | 2 | x | -17% | -6 | -12% | x
COc1ccc(/C(N)=N/OC(=O)c2cccs2)cc1 | 41* | x | 23% | 57* | 3% | x
COc1ccc(C=CC(=O)c2ccc(OC)c(OC)c2O)cc1OC | x | u | u | x | -20% | u
O=C(NCCOc1nc(N2CCOCC2)nc(N2CCOCC2)n1)Nc1ccc(Cl)cc1 | -1 | 1% | -2% | -4 | -16% | u
N/C(Cc1ccc([N+](=O)[O-])cc1)=N\OC(=O)c1ccco1 | 35* | u | 9% | 35* | 12% | u
COc1ccc2c(COC(=O)c3cccc(S(=O)(=O)NCC(C)C)c3)cc(=O)oc2c1 | 20* | u | 0% | 37 | 2% | -15%
Cc1cccc(N=c2c([N+](=O)[O-])nn(-c3ccc(Cl)cc3)n2O)c1 | 20* | 23% | -8% | 35 | 10% | 11%[46.1 µM]
COc1ccc(C(=O)Nc2ccc3c(c2)CCCN3C(=O)c2cccs2)c(OC)c1 | 12 | u | u | -1 | -18% | x
COc1cccc(C(=O)c2cc3cc(Cl)ccc3[nH]2)c1 | 38* | -11% | 62% | 42* | -22% | -6%
COC(=O)c1ccc(NC(=O)CN(Cc2ccc(Cl)cc2)S(C)(=O)=O)cc1 | 7 | -2% | -20% | -6 | -19% | u
Nc1ccccc1SC1CC(=O)N(c2ccc3c(c2)OCCO3)C1=O (stereo not given) | 38* | 15% | 74% | 69* | -15% | u
COc1cccc(-c2nc(CSCC(=O)N3CCc4ccccc43)c(C)o2)c1 | -1 | -5% | 16% | 10 | u | 8%
